This test is described as follows: Quantitative high throughput screen to test activity of anti-malarial compounds in the Dd2 strain of Plasmodium Falciparum. Conditions: P. falciparum Dd2 in RBCs, SYBR Green growth, 72 h. The source says:
NIH Molecular Libraries Probe Production Network [MLPCN] NIH Chemical Genomics Center [NCGC] MLPCN Grant: R21 NS059500 Assay Provider: David Fidock and Eric Ekland, Columbia University The goal of this screen is to measure the ability of a set of anti-malarial compounds to inhibit the Dd2 strain of P. falciparum. These compounds have been screened in a delayed death phenotype assay and have been identified as inhibitors of the delated death phenotype, by inhibiting the development of the apicoplast in the malarial parasite Plasmodium falciparum (described below) The biochemical processes that make this organelle essential for erythrocytic stage parasites are not well understood. However, antibiotics, such as azithromycin and tetracycline, which target the apicoplast translational machinery, have a potent antimalarial effect. […] We have developed a cell-based assay that measures parasite growth based on the expression of an integrated copy of a firefly luciferase reporter. To detect small molecules that cause this 'delayed death' phenotype, erythrocytes infected with the luciferase-expressing parasites were incubated with compounds for either one or two generations, corresponding to 48 and 96 hours, respectively. […] Growth inhibition is detected by a decrease in luciferase activity […]

In PubChem BioAssay AID504604 (National Center for Advancing Translational Sciences (NCATS), 2011) one finds Potency data, which are given here for two molecules.

Calls of active or inactive are those of the source. Calls follow the shape of the dose curve; as a rule, active = well fitted inhibition curve with a large enough effect; inconclusive = small, poorly fitted or top-dose-only effect; inactive = flat fitted curve, though single readings scatter.

As for `COc1ccc(COC[C@H](C)N2C[C@@H](C)[C@H](CN(C)S(=O)(=O)c3ccc(F)cc3)OCCCC[C@H](C)Oc3ccc(NC(=O)Nc4ccccc4)cc3C2=O)cc1`, the Potency is 0.0142 µM (active).
In the case of `C[C@@H]1CN([C@@H](C)CO)C(=O)c2cc(NC(=O)Nc3ccccc3)ccc2O[C@@H](C)CCCCO[C@H]1CN(C)C(=O)Oc1ccccc1`, the Potency is 8.96 µM (active).
